Assay results from PubChem BioAssay AID1022 (Emory University Molecular Libraries Screening Center, 2008).
Among all 220,000 compounds or so, about 3,300 (1.5%) were called active.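 Rule for the calls: active = compounds that cut the protein-peptide binding signal by more than 50% relative to plate controls in a single-dose test; inactive = the rest.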 Shown is part of a subset that was picked to be rich in actives.

What follows are molecules tested against Induced myeloid leukemia cell differentiation protein Mcl-1 (Homo sapiens) (UniProt Q07820) (assay: Mcl-1/Noxa binding inhibitors, primary screen, biochemical, TR-FRET, 1536-well (AID 1022;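 note: His-tagged Mcl-1 with rhodamine Noxa BH3 peptide and terbium anti-His antibody; 0% = Mcl-1 plus Noxa peptide wells and 100% = peptide-only wells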)). Settings: TR-FRET Mcl-1/Noxa peptide binding, 2 h; at 21.7 µM; stronger effect = higher value.
Sequence of Induced myeloid leukemia cell differentiation protein Mcl-1 (Homo sapiens) (Q07820 whole entry, looked up): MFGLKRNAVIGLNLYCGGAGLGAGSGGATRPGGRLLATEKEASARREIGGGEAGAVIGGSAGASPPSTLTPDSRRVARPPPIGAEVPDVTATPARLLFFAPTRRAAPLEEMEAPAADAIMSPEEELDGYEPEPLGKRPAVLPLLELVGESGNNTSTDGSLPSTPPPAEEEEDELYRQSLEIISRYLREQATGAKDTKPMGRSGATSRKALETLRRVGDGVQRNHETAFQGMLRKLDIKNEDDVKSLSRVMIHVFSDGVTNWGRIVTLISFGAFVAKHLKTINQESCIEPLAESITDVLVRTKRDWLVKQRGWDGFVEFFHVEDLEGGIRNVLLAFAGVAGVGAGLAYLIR

inhibition, active:
Cc1ccc(NC(=O)c2cc(-c3ccc(C)o3)nc3ccccc23)nc1 52.1%
O=[N+]([O-])c1cc(Br)c(O)c(/C=N/Nc2nc3ccccc3s2)c1 79.4%
CN(C)S(=O)(=O)c1cccc(-c2nn(-c3ccccc3)cc2/C=C2\SC(=S)N(CC(=O)O)C2=O)c1 74.1%
C/C(=C\c1ccco1)C1Nc2cccc3cccc(c23)N1 74.9%
Oc1ccc(N2CCN(C(=S)NCc3ccccc3)CC2)cc1 61.1%
CC(=O)Nc1cc(C(=O)O)ccc1S(=O)(=O)c1ccc(Cl)cc1 57.8%
Clc1ccc(C2=CSC3=Nc4cccc5cccc(c45)N23)cc1 61.8%
O=C1CC(Sc2ncn[nH]2)C(=O)N1c1ccccc1 (configuration not stated) 54.4%
CCOC(=O)N1CCN(C(c2cccnc2)c2ccc3cccnc3c2O)CC1 (configuration not stated) 61.5%
Nc1ccc(-c2nnc(-c3ccc(-c4ccccc4)cc3)o2)cc1 65.7%
C=CCn1c2ccccc2c2nnc(SCc3[nH]c(=O)[nH]c3C(=O)CCCCC(=O)OCC)nc21 52.5%
Cc1cc(OCC(=O)NC2CCN(C)CC2)ccc1[N+](=O)[O-] 55.3%
O=C1CCCC(O)=C1N=Nc1ccc2ncsc2c1 62.8%
CSc1nnc(SCc2nc3sc(C(=O)O)c(C)c3c(=O)[nH]2)s1 70.6%
O=C(COC(=O)c1ccc(F)cc1F)Nc1ncccn1 65.1%
Cc1ccc(/C=C(\C#N)C(=O)Nc2cccc3ncccc23)o1 65.7%
O=[N+]([O-])c1c(NCCO)cc(Sc2nc3ccccc3s2)c2nonc12 79.7%
COC(=O)CC1=NN(c2nc(C)cc(C)n2)C(=O)C1 68%
CCN(CC)N=Nc1cccc(NC(C)=O)c1 52.4%

inhibition, inactive:
CCN(CCNC(=O)C1=C(C)C(=O)OC12CCC(C)CC2)c1ccccc1 (configuration not stated) -5.12%
CC(C)(C)c1ccc(/C=C2\Oc3c(ccc(O)c3CN3CCN(CCO)CC3)C2=O)cc1 23.9%
NC(=S)Nc1c(Cl)cccc1Cl -2.54%
COCCN1C2=C(COC(C)(C)C2)C(=S)NC1c1ccccc1 (configuration not stated) 1.37%
O=C(NCc1ccccc1Cl)NC(=O)c1csc([N+](=O)[O-])c1 -17.3%
CC(NC(=S)NNS(=O)(=O)c1ccc(C(C)(C)C)cc1)c1ccccc1 (configuration not stated) -17.7%
CSc1n[nH]c(=S)n1N -7.77%
COc1cc(NC(=O)c2ccc(CNc3c(N4CCCC4)c(=O)c3=O)cc2)cc(OC)c1OC 8.38%
Nc1nc(SC23CC4CC(CC(C4)C2)C3)ns1 5.98%
O=C(N/N=C/c1ccco1)c1csc2c1CCCC2 5.75%
Cc1ccc(-c2csc(-c3cc(C)on3)n2)cc1 -2.5%
CCOC(=O)C1CCN(C(=O)Nc2cccc(OC)c2)CC1 -13.3%
CCn1c2ccccc2c2cc(NC(=O)CNC)ccc21 43.9%
O=C(COc1ccccc1[N+](=O)[O-])NC1CC1 -42.2%
Cc1nn(CC(=O)N/N=C/c2ccc(F)cc2)c(C)c1[N+](=O)[O-] 12.1%
COc1ccccc1CNC(=O)Cn1c(=O)oc2cc(Cl)ccc21 -8.08%
O=C(Nc1nnc(SCc2c(Cl)cccc2Cl)s1)c1cccc([N+](=O)[O-])c1 27.4%
CC(=O)Nc1ccc(C(=O)/C=C/c2ccc[nH]2)cc1 15.7%
CC(NC(=O)COC(=O)c1ccc(Cl)cc1O)c1ccc(F)cc1 (configuration not stated) 0.03%
CN1CCN(c2ccc(S(=O)(=O)Nc3ccccc3)cc2[N+](=O)[O-])CC1 -7.35%
COC(=O)c1cccc(NS(C)(=O)=O)c1 -15.1%
COc1ccc(COCC(O)CN2CCC(C(N)=O)CC2)cc1 (configuration not stated) 4.43%
Cc1ccnc(Nc2nc3ccccc3s2)n1 -8.28%
O=C1/C(=C/c2ccc3c(c2)OCO3)CCC/C1=C\c1ccc2c(c1)OCO2 -7.31%
CCn1c(COc2ccccc2)nnc1SCC(=O)NCc1ccco1 -18.1%
CCNC(=S)N1CCN(CCN=CC2=C(O)CC(C)(C)CC2=O)CC1 7.49%
CCC(C)N1C(=S)SC(C)(C)C1N(O)C(=O)NC1CCCCC1 (configuration not stated) -0.12%
COc1ccc(Nc2nc(-c3ccccc3)cs2)cc1 13.3%
O=C(Nc1ccccc1)O/N=C1/CCCc2occc21 6.55%
Nc1c(N(CCO)C(=O)C2CCCCC2)c(=O)[nH]c(=O)n1Cc1ccccc1 24.7%
Cc1ccc(N2C(=O)CC(Sc3ncn[nH]3)C2=O)cc1 (configuration not stated) -10.1%
O=C(NCc1cccnc1)Nc1cccc(NC(=O)NCc2cccnc2)c1F -1.36%
COc1cccc(OC)c1CN(C)C(=O)c1cnccc1C(F)(F)F -21.5%
Cc1cc(-c2nc(C)c(-c3nnc(SCC(=O)Nc4ccccc4)n3C)s2)no1 3.26%
O=C(Cn1nnc(N2CCCCC2)n1)c1ccc(Cl)c(Cl)c1 13.1%
Oc1ccc2ccccc2c1N=Nc1nccs1 -81.5%
O=C(Nc1cccc(C(F)(F)F)c1)c1cnccn1 3.57%
Cc1ccc(/C=C/C(=O)Nc2cc(S(=O)(=O)N3CCCCCC3)ccc2OCC(F)(F)F)o1 22.8%
Cc1ccc(S(=O)(=O)N(C)C)cc1NC(=O)c1n[nH]c(=O)c2ccccc12 -4.07%
CC(C)OP(=O)(OC(C)C)C(Nc1ccccc1)c1cccc([N+](=O)[O-])c1 (configuration not stated) 6.5%
C=C(C)CNC(=S)Nc1ccc(S(=O)(=O)Nc2cnc3ccccc3n2)cc1 6.78%
Cc1ccc(OCC(=O)c2cc(C)n(Cc3ccco3)c2C)c([N+](=O)[O-])n1 8.57%
Cc1cccc(N=C2NC(=O)/C(=C/c3cn(C)c4ccccc34)S2)c1 4.96%
CCO[C@@H]1OC(C(=O)NC2CC2)=C[C@H](C)[C@H]1CCCO -4.75%
Cc1cc(/C=C2/C(=N)N3C(=NC2=O)SN=C3S(C)(=O)=O)c(C)n1-c1ccccc1 16.9%
O=C(Nc1ccc(Cl)cc1)Nc1ccc(Oc2cccnc2)nc1 26.5%
O=C(Nc1ccc(-c2csc(Nc3cccc(C(F)(F)F)c3)n2)cc1)c1cccc(C(F)(F)F)c1 16.6%
CC1=CC(C)(C)NC(=S)N1NC(=O)c1ccccc1Cl 5.81%
Cn1c2c(c(=O)n(C)c1=O)C(c1cccc(F)c1)C(C#N)=C(N)O2 (configuration not stated) -5.47%
COc1ccc(/C=N/Nc2nc3ccccc3o2)cc1OC -2.8%
Cc1cc(NCc2cccnc2)no1 -9.18%
COc1ccc(-c2ccc(OC(=O)NC3CCS(=O)(=O)C3)cc2)cc1 (configuration not stated) -3.15%
CC1CCN(c2ccc([N+](=O)[O-])c(SCCO)c2)CC1 -16%
COc1ccc2c(CN3CCN(S(=O)(=O)c4cccs4)CC3)cc(=O)oc2c1 -3.37%
Cc1noc(C)c1S(=O)(=O)Nc1cc(C(F)(F)F)ccc1N1CCOCC1 -6.09%
COc1cc(/C=N/Nc2nc3ccccc3s2)ccc1O 27.8%
CC1=C/C(=N\S(=O)(=O)c2ccccc2)C(C(C)C)=CC1=O 17%
Cc1ccc(CN(C)CC(=O)Nc2cccc([N+](=O)[O-])c2)o1 -9.25%
Oc1ccc(/C=N/N(Cc2ccccc2)c2ccccc2)cc1 27%
Cc1cc(-c2n[nH]c(=S)n2/N=C/c2ccco2)n[nH]1 5.82%
CN(C)NC(=O)c1csnc1-c1c(Cl)cccc1Cl 8.82%
COc1ccc(CCNC(=O)C2CC3Cn4c(nc5cc(C)c(C)cc54)C3N2C)cc1 (configuration not stated) -4.09%
O=C(NNC(=O)c1cnccc1C(F)(F)F)c1ccc(Cl)cc1 11.9%
O=C(Nc1cccnc1)c1ccc(Cl)c([N+](=O)[O-])c1 14.2%
CCCSc1nc2c(c(=O)n(C)c(=O)n2C)n1Cc1ccc(C)cc1 -4.96%
CC12CN3CCN(CC(C3)/C1=N\NC(=O)c1ccccc1N)C2 15.5%
O=C(CN1CCN(c2ccc(O)cc2)CC1)Nc1cc(S(=O)(=O)N2CCOCC2)ccc1Cl 49.8%
Cc1cccc(COc2ccccc2/C=N/Nc2ccc([N+](=O)[O-])cc2)c1 1.32%
Brc1ccc(CSc2ccc(-c3ccco3)nn2)cc1 5.62%
O=C(C[n+]1ccc2c(c1)nnn2-c1ccccc1)c1ccc(Cl)cc1 4.1%
CCOC(=O)c1sc2nc(CSCC(=O)OCc3ccc(C(=O)OC)o3)[nH]c(=O)c2c1C 11.7%
Cc1ccccc1Cn1c2ccccc2c2cnn(CC(=O)NCc3ccco3)c(=O)c21 6.08%
CN(CC(=O)NCCc1ccccn1)S(=O)(=O)c1ccc(Cl)cc1 0.36%
CC(C)(C)c1cc(C(=O)NN)n(Cc2ccc(Cl)cc2Cl)n1 -5.62%
COc1ccc(Nc2cc(Cl)ccc2C(=O)O)cn1 11%
O=S(=O)(c1cccc(-c2nnc3n2CCCCC3)c1)N1CCOCC1 3.07%
C=C(C)COc1ccc(-c2nc(N)ncc2-c2ccccc2OC)c(O)c1 19.2%
O=C(CCn1nnc2ccccc2c1=O)N[C@@H](Cc1c[nH]c2ccccc12)C(=O)O 18.9%
